Hits are enriched below; roughly 4.4% of the tested compounds scored in any of these assays.
D1 antag: blocks dopamine activation of the human D1 receptor; P21728; HEK293 TREx D1 cells, calcium flux, dopamine EC80; stronger effect = lower value; activity change, negative = inhibition, % at 10 µM; actives 3.2% (n = 360,000); AID 504652; in the data active = activity change below about -30%; also: % is scaled to controls: 0 for no effect and ±100 for the full control effect
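Tetracycline-induced HEK293 Trex D1 cells, force-coupled to calcium, dye-loaded; compounds added and read 180 s, then EC80 dopamine added and calcium flux tracked kinetically another 180 s.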
D1 potentiator: potentiators of human D1 dopamine receptor; HEK293 TREx D1 cells, calcium flux, dopamine EC20 potentiation; actives 0.036% (n = 360,000); P21728; AID 504651; potentiation, % at 10 µM; in the data active = potentiation above about 30%; also: 0% is about no effect
D1 agonist: agonists of human D1 dopamine receptor; HEK293 T-REx D1 cells, calcium flux, agonist mode; AID 504660; P21728; actives 1% (n = 360,000); activation, % at 2 µM; also: 0% is about no effect
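Tetracycline-induced HEK293 TREx D1 cells, force-coupled to calcium signalling, were dye-loaded with a no-wash calcium kit. Compound was pin-added after a 10 s baseline. Fluorescence was read kinetically at 1 cycle/s for 180 s, with calcium rises flagged as agonism.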
TRHR enhancer: TRH receptor (human) allosteric enhancement; enhancement, % at 2 µM; P34981; actives 0.66% (n = 360,000); TRHR cells, fluo-8 calcium fluorescence, EC20 TRH enhancement; in the data active = enhancement above about 30%; also: 0% is about no effect
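TRHR-expressing cells loaded with fluo-8 calcium dye were read kinetically (ex 480/em 530) during compound addition, then stimulated with an EC20 of TRH (10 nM final). Enhancement of the Gq-mediated intracellular calcium response was scored.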
USP1 inh: blocks the human USP1/UAF1 deubiquitinase complex; O94782; recombinant USP1/UAF1, Ub-Rhodamine cleavage fluorescence; Potency, µM (series often up to 57.1 µM), for the others: top-dose activity change, negative = inhibition, actives largely listed as inhibitors; actives 0.23% (n = 390,000); active = well fitted inhibition curve with a large enough effect; inconclusive = small, poorly fitted or top-dose-only effect; inactive = no such curve, though single readings can be large or run the other way; also: potency is read from the fitted curve at half-maximal effect; % is scaled to controls: 0 for no effect and ±100 for the full control effect; nearly all actives have a fitted effect of over 60% in size
Target sequence (O94782 whole entry, looked up): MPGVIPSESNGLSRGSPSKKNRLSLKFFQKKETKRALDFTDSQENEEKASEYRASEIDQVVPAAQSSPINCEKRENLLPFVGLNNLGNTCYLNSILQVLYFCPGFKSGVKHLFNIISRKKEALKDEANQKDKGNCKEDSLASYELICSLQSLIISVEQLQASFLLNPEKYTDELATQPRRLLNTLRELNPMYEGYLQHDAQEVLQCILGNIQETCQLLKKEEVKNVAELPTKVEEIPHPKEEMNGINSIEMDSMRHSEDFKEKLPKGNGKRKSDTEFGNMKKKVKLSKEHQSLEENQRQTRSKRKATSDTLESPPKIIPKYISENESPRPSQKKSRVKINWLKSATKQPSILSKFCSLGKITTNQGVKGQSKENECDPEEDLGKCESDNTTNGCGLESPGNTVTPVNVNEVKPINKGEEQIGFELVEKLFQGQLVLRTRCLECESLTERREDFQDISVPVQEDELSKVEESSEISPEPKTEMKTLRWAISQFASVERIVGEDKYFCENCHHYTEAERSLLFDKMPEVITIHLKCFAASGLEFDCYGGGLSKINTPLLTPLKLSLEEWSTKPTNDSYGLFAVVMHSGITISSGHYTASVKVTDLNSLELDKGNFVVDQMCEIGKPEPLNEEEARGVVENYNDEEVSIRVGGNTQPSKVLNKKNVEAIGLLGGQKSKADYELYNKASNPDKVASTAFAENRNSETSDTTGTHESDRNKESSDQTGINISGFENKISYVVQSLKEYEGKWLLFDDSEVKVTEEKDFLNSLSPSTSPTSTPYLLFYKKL
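USP1/UAF1 complex (1 nM) preincubated 15 min at room temperature with compound, then Ub-Rho substrate (150 nM final) added. Kinetic fluorescence at 480/540 nm over 6 reads at 60 s intervals; 50 mM HEPES pH 7.8, 0.5 mM EDTA, 0.1 mg/ml BSA, 1 mM TCEP, 0.01% Tween-20.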
TRHR ag: activates the human TRH receptor. TRHR cells, calcium flux fluo-8, FDSS agonist mode. activation, % at 2 µM. AID 493084. P34981. actives 0.18% (n = 360,000); also: 0% is about no effect
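Steps: seed TRHR cells overnight; add fluo-8 no-wash Ca dye, RT 30 min–1.5 h; record 10 s baseline; pin-transfer compounds; monitor fluorescence 1 cycle/s for the agonist window. Calcium increases flag candidate agonists.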
* marks the source's active call; other numbers are inactive results; ? = inconclusive; / = no result shown; ! = not active in a repeat. Rule as the data show it, unless noted: active = activation above about 30%; inactive = the rest.

SMILES	D1 antag	D1 potentiator	D1 agonist	TRHR enhancer	USP1 inh	TRHR ag
Cc1nc2nc(-c3ccc(Cl)cc3Cl)nn2c(C)c1CCC(=O)Nc1ccc(F)cc1	5.7	-2.5	0.0	-2.1	-16.2%	0.3
CC(=O)c1ccc(N2C(=O)N(Cc3ccccc3C#N)c3ccccc3S2(=O)=O)cc1	11.5	-2.8	6.7	4.4	-20.4%	-0.5
CCOC(=O)C1CCCN(C(=O)COc2ccccc2F)C1 (configuration not stated)	-63.6*	-5.0	2.4	-3.0	-20.0%	-0.4
COCCNC(=O)Cn1nc(N2CCN(c3ccccc3OC)CC2)ccc1=O	8.8	3.0	1.3	4.3	-16.9%	0.2
CN(C(=O)CSc1nc2c(c(=O)[nH]1)CCCC2)c1ccccc1	-3.0	-1.9	5.4	-4.6	-17.2%	0.3
CCCCCNc1nc2sc3c(c2c(=O)n1-c1cccc(Cl)c1)CCN(C)C3	-84.7*	-5.2	-0.2	-22.6	-7.3%	0.1
COc1ccc(NC(=S)NCCc2c[nH]c3ccccc23)c(OC)c1	-36.2*	-2.9	8.1	1.7	-21.4%	0.6
CCOC(=O)c1cn[nH]c1NC(=S)Nc1ccc(OC)cc1	-39.4*	1.1	9.8	-0.9	-21.1%	-1.5
CC(=O)Nc1ccc(C(=O)Nc2ccc3c(c2)N(C2CCCC2)C(=O)c2ccccc2S3)cc1	4.2	-1.1	3.5	-3.2	-7.3%	0.6
Cc1cc(C)n2ncc(C(=O)NCc3ccccc3)c2n1	-3.9	12.3	0.3	-3.0	-0.2%	0.3
CCOC(=O)c1nn(C)c(=S)n(C)c1=O	/	/	/	/	-8.7%	/
CCCCOC(=O)c1ccc(NC(=O)CSc2nc3c(c(=O)[nH]2)CCCC3)cc1	-13.8	-1.6	0.6	-3.2	-1.1%	-0.2
O=C(NCc1cccnc1)NC1(C(F)(F)F)Oc2ccccc2O1	-42.4*	0.9	-0.7	9.5	-7.0%	-0.4
COc1ccc(-n2nc3c(c2NC(=O)C(=O)N2CCN(C)CC2)CSC3)cc1	/	-2.1	-1.1	43.2*	0.7%	0.2
O=C(NCc1ccc(F)cc1)c1ccc(CSc2nc3ccncc3n2Cc2ccc(F)cc2)cc1	4.5	-4.6	4.5	17.4	-24.7%	0.2
Cc1oc(-c2cccc(Cl)c2)nc1CS(=O)(=O)CC(=O)NCCN1CCOCC1	-33.4*	-0.7	1.8	1.0	-6.5%	-0.1
CCOC(=O)c1cc2c(=O)n3ccccc3nc2n(CC(C)C)c1=NC(=O)COc1ccc(Cl)cc1	-38.9*	-0.2	-0.7	-3.0	-10.1%	-0.5
O=C(COCc1cc(-c2cccs2)on1)NCc1ccc(F)cc1	6.7	-1.9	-0.6	1.1	-6.9%	-0.6
O=C(/C=C/c1ccccc1)NC(NC(=S)Nc1ccc(Cl)cc1)C(Cl)(Cl)Cl (configuration not stated)	-3.2	-2.8	5.7	-0.6	-10.8%	0.6
O=S(=O)(c1ccc2c(c1)OCCO2)N1CCN(S(=O)(=O)c2ccc3nc(Cl)c(Cl)nc3c2)CC1	-20.0	5.2	3.7	0.6	/	-0.8
Cc1ccc(-c2nnn(CC(=O)N(c3cccc(F)c3)C(C(=O)NC(C)(C)C)c3ccco3)n2)o1 (configuration not stated)	-38.8*	-2.0	0.1	-0.8	-0.3%	0.1
Cc1n[nH]c(C)c1CCCCOc1ccccc1[N+](=O)[O-]	-32.7*	-5.2	19.5	-2.4	-12.0%	-0.2
Cc1ccc(OCCCc2c(C)n[nH]c2C)cc1	-19.0	-5.0	4.3	-2.5	-29.1%	-0.2
CCOC(=O)CC(NC(=O)Cn1nnc(-c2ccccc2Cl)n1)c1ccc(OC)cc1 (configuration not stated)	-9.8	-4.2	64.5*!	11.8	9.1%	7.2
O=C(c1cccc(OC2CCN(Cc3ccc(F)cc3Cl)CC2)c1)N1CCCC1	-32.8*	-7.3	6.1	-2.3	-3.8%	-0.2
SMILES	D1 antag	D1 potentiator	D1 agonist	TRHR enhancer	USP1 inh	TRHR ag
COc1ccc(NC(=O)Cn2c(=O)n(Cc3ccccc3)c(=O)c3sc4ccccc4c32)cc1	-30.3*	2.0	2.8	35.5*	?	0.8
CN(C)C(=C(C#N)C#N)N1CCN(c2ccc(Cl)cc2)CC1	-11.5	-1.8	0.1	7.2	-5.8%	0.1
Clc1cccc(N2CCN(c3nc4ccccc4c4nc(-c5ccccc5)nn34)CC2)c1	-0.2	-3.6	1.4	3.5	-21.6%	0.0
CCC(=O)N1CCc2cc(CNC(=O)c3cccc(N(C)C)c3)ccc21	-7.6	-1.1	-0.8	34.6*	-19.2%	-0.9
Cc1ccc(OCCSCc2nc3ccccc3[nH]2)cc1	/	/	/	/	0.2%	/
CCN(CC)S(=O)(=O)c1ccc2c(c1)nc(CN(C)C(=O)Nc1ccc(F)cc1)n2C	7.8	-0.6	-0.1	1.0	-20.8%	0.0
CCc1ccc(C(=O)CCC(=O)Nc2ccc(OC)c(S(=O)(=O)N3CCCCC3)c2)cc1	-41.1*	/	6.7	0.1	-15.1%	0.4
CCS(=O)(=O)c1c(Nc2cc(C)ccc2C)sc(C(=O)c2ccccc2)c1N	38.5	5.0	41.1*	0.0	-16.8%	-1.8
Cc1ccc(-c2cc(-c3ccccc3)c(C#N)c(SCC(O)CS(=O)(=O)Cc3ccccc3)n2)cc1 (configuration not stated)	-38.7*	0.6	11.0	4.8	-1.8%	0.6
COc1ccc(Cn2c(NCC(C)C)nc3c2c(=O)n(C)c(=O)n3C)cc1	-41.0*	0.2	1.5	6.9	-10.7%	-1.3
Cc1nnsc1NC(=O)OCc1ccc(Cl)cc1Cl	-32.6*	-7.2	13.2	-3.8	-13.0%	1.4
C=CCn1c(NCc2c[nH]c3ccccc23)nc2ccccc21	-58.6*	-13.8	0.7	0.3	-4.8%	-0.5
COc1cccc(NC(=O)c2nnn(Cc3ccc(Br)cc3F)c2N)c1	3.6	4.1	38.7*	-5.0	?	5.9
Clc1cccc(-c2ccc3ncnc(NCc4ccc5c(c4)OCO5)c3c2)c1	22.0	6.7	8.2	1.1	/	1.6
Cc1ccc(N=Nc2c(N)[nH]n3c(=O)cc(-c4ccccc4)nc23)cc1	-22.9	-16.2	1.4	2.6	-14.4%	0.9
Cc1ccc(-c2noc(CCC(=O)NC3CCN(Cc4ccccc4)CC3)n2)cc1	-20.0	-2.8	27.8	14.9	-2.0%	-0.1
Cc1ccc(-c2nc3cccnc3s2)cc1NC(=O)C(C)C	26.6	0.7	30.1*	16.7	4.9%	-0.4
CCn1cc(C(=O)NC(C)C)c(=O)c2cc(F)c(N3CCN(C(=O)c4ccco4)CC3)cc21	-31.3*	-3.5	5.0	0.9	-16.7%	0.0
CC(=O)N1CCOc2ccc(S(=O)(=O)NCc3ccc(Cl)cc3)cc21	-1.3	-7.3	3.9	-2.8	-8.2%	-0.2
O=C(CN1CCN(S(=O)(=O)c2ccccc2[N+](=O)[O-])CC1)Nc1ccc(N2CCOCC2)cc1	-46.0*	-13.1	8.8	6.6	-20.6%	0.2
